# Bioassay records as filed in PubChem BioAssay.
# Menin MLL FP FL – qHTS Assay for Inhibitors Targeting the Menin-MLL Interaction in MLL Related Leukemias: Competition With Fluorescein Labeled MLL-derived Peptide; Fluorescence polarization, fluorescein-MLL peptide displacement from menin; FP activity change, % at 61.4 µM; 290,000 tested, under 10 active; AID 1766, 2009; active = well fitted curve in the direction sought with a large enough effect in the polarisation, not every such curve was filed as active; inconclusive = small, poorly fitted or top-dose-only effect, or effect the other way, or a change in a side signal; inactive = no such curve, though single readings can be large or run the other way; the % refers to the polarisation; note: % of control where 0% means no effect
# Menin-MLL TR inh – qHTS Assay for Inhibitors Targeting the Menin-MLL Interaction in MLL Related Leukemias: Competition With Texas Red Labeled MLL-derived Mutant Peptide. O00255. Menin + Texas Red MLL mutant peptide, fluorescence polarization. Potency, µM (series often up to 61.6 µM), without a hit: top-dose FP activity change, negative = inhibition, hits mostly inhibitors. 0.23% of 270,000 active; active = well fitted inhibition curve with a large enough effect in the polarisation, with a control signal flat, not every such curve was filed as active; inconclusive = small, poorly fitted or top-dose-only effect, or effect the other way, or a change in a side signal; inactive = no such curve, though single readings can be large or run the other way; the % refers to the polarisation; note: potency is the fitted concentration of half-maximal effect; % of control where 0% means no effect
# Target sequence (O00255 whole entry, looked up): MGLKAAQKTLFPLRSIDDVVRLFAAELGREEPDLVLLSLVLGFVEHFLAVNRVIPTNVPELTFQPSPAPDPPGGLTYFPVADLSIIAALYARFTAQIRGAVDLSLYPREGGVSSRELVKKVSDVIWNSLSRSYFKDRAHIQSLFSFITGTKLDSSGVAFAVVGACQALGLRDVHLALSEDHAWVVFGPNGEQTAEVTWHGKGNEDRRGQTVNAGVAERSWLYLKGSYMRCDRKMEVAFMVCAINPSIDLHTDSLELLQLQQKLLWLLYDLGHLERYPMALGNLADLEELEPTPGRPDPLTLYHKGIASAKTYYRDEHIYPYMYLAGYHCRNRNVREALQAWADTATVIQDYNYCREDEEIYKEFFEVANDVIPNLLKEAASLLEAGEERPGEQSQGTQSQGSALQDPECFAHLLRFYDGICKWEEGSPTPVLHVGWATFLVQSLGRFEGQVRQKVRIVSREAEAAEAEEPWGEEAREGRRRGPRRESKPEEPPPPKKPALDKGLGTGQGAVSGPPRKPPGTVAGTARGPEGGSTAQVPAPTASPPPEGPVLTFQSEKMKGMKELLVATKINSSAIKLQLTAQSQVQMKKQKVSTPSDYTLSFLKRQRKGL
# MLL CXXC-DNA inh – qHTS Fluorescence Polarization Assay for Inhibitors of MLL CXXC domain - DNA interaction; AID 2662, 2010; Potency, µM (doses to about 115 µM), inactives show at the highest dose activity change, negative = inhibition, most hits filed as inhibitors; 0.037% of 290,000 active; Histone-lysine N-methyltransferase 2A (Homo sapiens), Q03164; MLL-CXXC / FITC-HOXA9 DNA fluorescence polarization; active = well fitted inhibition curve with a large enough effect in the polarisation, with a control signal flat, not every such curve was filed as active; inconclusive = small, poorly fitted or top-dose-only effect, or effect the other way, or a change in a side signal; inactive = no such curve, though single readings can be large or run the other way; the % refers to the polarisation; note: potency is the fitted concentration of half-maximal effect
#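 Steps: dispense CXXC domain solution (7 uM) → pin compounds or unlabeled HOX-A9 DNA control → 5 min ambient → add FLSN-HOX-A9 solution (50 nM) → spin → 30 min ambient → fluorescence polarization. Tris pH 7.5/NaCl/DTT/BSA buffer.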
# MLL CXXC FP-Fl – qHTS Fluorescence Polarization (FP) Assay for Inhibitors of MLL CXXC domain - DNA interaction: Fluorescein FP. 70% of 200 active. shares compounds with MLL CXXC-DNA inh. MLL CXXC-DNA binding, fluorescein FP. Potency, µM (titrated, usually from 345 µM), without a hit: at the highest dose activity change, negative = inhibition, most hits filed as inhibitors; note: potency is the fitted concentration of half-maximal effect; nearly all actives have a fitted effect of over 80% in size
# MLL CXXC TxRed – qHTS Fluorescence Polarization (FP) Assay for Inhibitors of MLL CXXC domain - DNA interaction: Texas Red FP; AID 624161, 2012; MLL CXXC-DNA binding, Texas Red fluorescence polarization; Potency, µM (series often up to 345 µM), for inactives: at the highest dose activity change, negative = inhibition, most hits filed as inhibitors; shares compounds with MLL CXXC-DNA inh; 40% of 200 active; note: potency is the fitted concentration of half-maximal effect; % is set by controls: 0 for no effect and ±100 for the full control effect; nearly all actives have a fitted effect of over 75% in size
# MLL CXXC TRF – qHTS Fluorescence Polarization (FP) Assay for Inhibitors of MLL CXXC domain - DNA interaction: HTRF Assay; shares compounds with MLL CXXC-DNA inh; MLL CXXC-DNA binding, HTRF, biochemical; Potency, µM (titrated, usually from 172 µM), for inactives: at the top dose activity change, negative = inhibition, actives largely listed as inhibitors; 30% of 210 active; AID 624162, 2012; note: % is set by controls: 0 for no effect and ±100 for the full control effect; nearly all actives have a fitted effect of over 80% in size
# An asterisk follows results filed as active; u = inconclusive; x = not tested or not shown; [ ] = remark or other dose. The sample as a whole holds a higher share of hits than the screen did. Unless noted, calls come from the whole dose curve; as a rule, active = well fitted inhibition curve with a large enough effect; inconclusive = small, poorly fitted or top-dose-only effect; inactive = no such curve, though single readings can be large or run the other way.
SMILES,Menin MLL FP FL,Menin-MLL TR inh,MLL CXXC-DNA inh,others
O=C(Cn1cnc2sc(-c3ccccc3)cc2c1=O)NCc1ccccc1,6,u,-1%,
O=S(=O)(O)c1cc(O)c2c(N=Nc3ccc(Nc4ccccc4)c4c(S(=O)(=O)O)cccc34)cc(S(=O)(=O)O)cc2c1,2,u,u,
COC(=O)N1C(C)=Cc2ccccc2C1CC(C)=O (stereo unspecified),2,-8%,x,
NCC(=O)N[C@@H](CCCN=C(N)N)C(=O)NCC(=O)N[C@@H](CCC(=O)O)C(=O)N[C@@H](CO)C(=O)O,4,10%,x,
COc1ccccc1/C=C1/C(=O)ON=C1C,-7,-3%,u,MLL CXXC FP-Fl=100µM*;MLL CXXC TxRed=126µM*;MLL CXXC TRF=-14%
COc1ccc(C2OC34CCCCC3C(C#N)(C#N)C2(C#N)C(=N)O4)cc1 (stereo unspecified),u,u,28µM*,MLL CXXC FP-Fl=142µM*;MLL CXXC TxRed=113µM*;MLL CXXC TRF=-3%
Oc1ccc(NCc2ccccc2OCc2ccccc2F)cc1,4,u,-13%,
NC(=O)CN1C(=O)C(=O)N(Cc2cccc(Cl)c2)C1=O,2,3%,u,MLL CXXC FP-Fl=66%;MLL CXXC TxRed=-9%;MLL CXXC TRF=-3%
CC(C)c1ccc2c(c1)CC[C@@H]1[C@@](C)(CN)CCC[C@]21C,u,-3%[24.8 µM],x,
